Test results from PubChem BioAssay AID1740 (National Center for Advancing Translational Sciences (NCATS), 2009).
Inconclusive results are not listed. Where a call stands in place of a potency, no number is given. A number with no mark means an inactive call. Activity calls are given as the source filed them. Calls come from the whole dose curve; as a rule, active = well fitted activation curve with a large enough effect; inconclusive = small, poorly fitted or top-dose-only effect; inactive = no such curve, though single readings can be large or run the other way.

Experiment: Confirmation Concentration-Response Assay for Enhancers of SMN2 Splice Variant Expression
Details: HEK293 SMN2-exon7-luciferase splicing reporter, luminescence, 30-36 h; series mostly up to 46.1 µM
How it was run: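 Luciferase signal reports exon 7 inclusion from an SMN2-luciferase construct stably expressed in HEK293 cells. After 30-36 h compound exposure at 37C, One Glo reagent was added and luminescence read; sodium butyrate 4.5mM final served as control.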

Row | SMILES | Potency | activation
1 | COCCCN1C(=O)C(=O)/C(=C(/O)c2ccc3c(c2)CC(C)O3)C1c1cccnc1 (configuration not stated) | inactive | 
2 | CC1CN(c2nc(-c3ccc(Br)cc3)nnc2-c2ccccc2)CC(C)N1 (configuration not stated) |  | -5.21% [at 9.48 µM]
3 | FC(F)(F)c1nnc(-c2ccccc2)nc1Oc1ccccc1 | inactive | 
4 | Fc1ccc(Oc2nc(-c3ccccc3)nnc2C(F)(F)F)cc1 | inactive | 
5 | O=C(NCCc1cn2ccsc2n1)c1cccs1 | inactive | 
6 | Cc1ccc(-c2nnc(-c3ccccc3)c(N3CCOCC3)n2)cc1 |  | 3.26% [at 9.48 µM]
7 | CCC(=O)n1nc(NCc2ccccc2OC)nc1NCc1ccccc1OC | inactive | 
8 | Clc1ccc(-c2nnc(-c3ccccc3)c(N3CCSCC3)n2)cc1 | inactive | 
9 | Nn1c(SCC(=O)NCCC2=CCCCC2)nnc1C1CCCCC1 | inactive | 
10 | CCOc1ccc2nc(N3CCC(C(=O)N4CCN(c5ccccn5)CC4)CC3)sc2c1 | inactive | 
11 | Cc1ccc(-c2csc(NC(=O)C3CCN(S(=O)(=O)c4cccs4)CC3)n2)cc1 | inactive | 
12 | Cn1cnc2c(NCc3ccco3)ncnc21 | inactive | 
13 | FC(F)C(F)(F)C1=CC(c2cccs2)=NCCN1 | inactive | 
14 | CC(/C=C/C(=O)NO)=C\[C@@H](C)C(=O)c1ccc(N(C)C)cc1 | 1.12 µM (active) | 
15 | Clc1nc(NCc2cccs2)c2[nH]cnc2n1 | inactive | 
16 | Clc1nc(NCc2ccco2)c2[nH]cnc2n1 | inactive | 
17 | CCCSc1nnc(Sc2nnnn2-c2ccccc2)s1 | inactive | 
18 | COc1nc(-c2ccc(Cl)cc2)nnc1C | inactive | 
19 | COC(=O)C1=C(C)NC(=O)/C1=C\c1cc(C)n(-c2ccccc2F)c1C | inactive | 
20 | Cc1ccc(-c2csc(N3CCC(NS(=O)(=O)c4ccc5c(c4)OCCO5)CC3)n2)cc1 | inactive | 
21 | Clc1nc(NCC2CCCO2)c2[nH]cnc2n1 (configuration not stated) | inactive | 
22 | COC(=O)C1=C(CN2CCc3ccccc32)NC(=O)NC1c1cc(C)ccc1C (configuration not stated) | inactive | 
23 | CCCc1sc(N2CCCC(C(N)=O)C2)nc1-c1ccccc1 (configuration not stated) | inactive | 
24 | Clc1ccc(-c2nnc(-c3ccccc3)nc2N2CCSCC2)cc1 |  | 6.97% [at 9.48 µM]
25 | FC(F)(F)c1cccc(Oc2nc(-c3ccccc3)nnc2C(F)(F)F)c1 | inactive | 
26 | Brc1nc2ncnc(NCc3ccco3)c2[nH]1 | inactive | 
27 | O=C(NCc1cccs1)C(=O)NCC1OCCCN1S(=O)(=O)c1ccccc1 (configuration not stated) | inactive | 
